High-throughput results (PubChem)
BAZ2B inh: inhibitors of human BAZ2B bromodomain; 4.4% of 360,000 active; AID 504333; AlphaScreen BAZ2B-H3K14Ac peptide displacement; Potency, µM (titrated, usually from 114 µM), actives largely listed as inhibitors; Q9UIF8; note: nearly all actives have a fitted effect of over 60% in size
Target sequence (Q9UIF8 whole entry, looked up): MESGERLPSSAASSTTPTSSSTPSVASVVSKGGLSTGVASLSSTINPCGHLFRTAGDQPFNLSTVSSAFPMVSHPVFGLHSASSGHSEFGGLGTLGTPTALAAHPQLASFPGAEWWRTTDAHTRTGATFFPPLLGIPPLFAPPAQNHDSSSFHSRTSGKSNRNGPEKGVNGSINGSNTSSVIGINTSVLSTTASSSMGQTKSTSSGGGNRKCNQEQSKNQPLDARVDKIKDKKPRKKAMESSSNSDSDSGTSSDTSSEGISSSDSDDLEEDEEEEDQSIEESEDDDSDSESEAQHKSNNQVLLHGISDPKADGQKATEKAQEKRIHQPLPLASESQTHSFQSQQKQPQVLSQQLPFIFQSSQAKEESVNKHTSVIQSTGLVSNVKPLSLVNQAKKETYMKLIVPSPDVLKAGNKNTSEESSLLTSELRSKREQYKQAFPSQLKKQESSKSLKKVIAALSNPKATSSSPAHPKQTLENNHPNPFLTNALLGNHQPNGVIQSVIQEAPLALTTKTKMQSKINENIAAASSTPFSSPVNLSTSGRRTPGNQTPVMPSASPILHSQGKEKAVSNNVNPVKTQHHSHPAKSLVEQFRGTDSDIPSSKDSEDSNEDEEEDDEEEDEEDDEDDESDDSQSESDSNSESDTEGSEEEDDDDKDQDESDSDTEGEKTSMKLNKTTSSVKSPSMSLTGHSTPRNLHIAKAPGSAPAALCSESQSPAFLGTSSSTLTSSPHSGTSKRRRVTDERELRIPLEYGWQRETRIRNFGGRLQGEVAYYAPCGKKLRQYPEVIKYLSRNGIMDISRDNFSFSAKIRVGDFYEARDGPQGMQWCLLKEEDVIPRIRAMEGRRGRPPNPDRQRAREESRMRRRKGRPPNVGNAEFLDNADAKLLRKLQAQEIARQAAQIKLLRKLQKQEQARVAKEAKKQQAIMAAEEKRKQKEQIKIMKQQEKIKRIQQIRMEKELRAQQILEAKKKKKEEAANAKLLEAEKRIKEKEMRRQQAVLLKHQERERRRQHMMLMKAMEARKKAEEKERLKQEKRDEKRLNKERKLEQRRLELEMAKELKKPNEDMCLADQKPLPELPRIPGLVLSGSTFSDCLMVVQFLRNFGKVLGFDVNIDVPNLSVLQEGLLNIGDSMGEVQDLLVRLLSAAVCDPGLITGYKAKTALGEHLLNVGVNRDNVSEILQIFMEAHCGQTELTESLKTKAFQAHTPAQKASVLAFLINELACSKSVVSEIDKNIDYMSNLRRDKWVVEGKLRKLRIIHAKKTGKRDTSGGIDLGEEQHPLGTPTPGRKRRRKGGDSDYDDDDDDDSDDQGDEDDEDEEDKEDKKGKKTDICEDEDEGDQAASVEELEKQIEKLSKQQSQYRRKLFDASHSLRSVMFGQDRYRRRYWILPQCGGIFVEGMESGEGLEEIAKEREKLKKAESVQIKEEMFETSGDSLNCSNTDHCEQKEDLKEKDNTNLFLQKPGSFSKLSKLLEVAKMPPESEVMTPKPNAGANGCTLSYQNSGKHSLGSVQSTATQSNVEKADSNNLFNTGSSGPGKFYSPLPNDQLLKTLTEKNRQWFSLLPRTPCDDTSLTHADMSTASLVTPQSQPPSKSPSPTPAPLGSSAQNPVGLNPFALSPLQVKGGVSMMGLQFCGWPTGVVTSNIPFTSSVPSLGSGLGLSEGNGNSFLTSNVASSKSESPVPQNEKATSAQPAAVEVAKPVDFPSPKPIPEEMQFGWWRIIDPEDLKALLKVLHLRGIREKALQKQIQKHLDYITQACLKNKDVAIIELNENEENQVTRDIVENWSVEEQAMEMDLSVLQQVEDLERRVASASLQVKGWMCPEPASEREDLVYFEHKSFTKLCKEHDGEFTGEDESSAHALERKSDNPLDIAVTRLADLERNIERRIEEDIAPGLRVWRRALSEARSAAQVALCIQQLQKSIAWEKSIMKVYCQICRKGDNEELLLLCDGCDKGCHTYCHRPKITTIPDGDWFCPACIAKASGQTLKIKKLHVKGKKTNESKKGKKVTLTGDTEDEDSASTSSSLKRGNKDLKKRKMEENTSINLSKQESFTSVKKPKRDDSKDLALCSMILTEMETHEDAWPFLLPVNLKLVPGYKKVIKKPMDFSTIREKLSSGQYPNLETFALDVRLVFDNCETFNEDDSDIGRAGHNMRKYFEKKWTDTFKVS
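Inhibition is scored as reduced AlphaScreen emission. The BAZ2B/b-H3(5-23)K14Ac complex (50 nM each) in PBS pH 7.4, 0.01% Tween-20 meets compound (up to 110 uM) for 30 min at RT before bead addition.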
HP1b chromo inh: blocks HP1-beta chromodomain binding to methylated histone tails; Potency, µM (titrated, usually from 114 µM), usual class: inhibitors; AlphaScreen HP1-beta / biotin-H3K9me3 peptide binding; 0.56% of 390,000 active; AID 540317; P83916; note: nearly all actives have a fitted effect of over 70% in size
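HP1-beta protein (50 nM final) preincubated 30 min at room temperature with biotinylated H3(1-18)K9me3 peptide (50 nM) in PBS pH 7.4, 0.01% Tween-20, then compound added for 30 min. AlphaScreen streptavidin donor/nickel chelate acceptor beads (10 ug/mL final), 30 min dark, luminescence read.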
Six1-Eya2 inh: blocks human Six1 binding to Eya2 | AlphaScreen GST-Six1/His-Eya2 binding, biochemical; stronger effect = lower value | 0.56% of 360,000 active | Q15475+O00167 | activity change, % (concentration not given with the values); in the data active = activity change below about -65%; inconclusive = mostly about -30% to -63%
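Homogeneous AlphaScreen proximity assay pairing GST-Six1 with His-tagged Eya2 (added as 5X mix: 250 nM and 500 nM) in 50 mM Tris pH 8.0, 300 mM NaCl, 1 mM TCEP. Glutathione donor and nickel acceptor beads; 1 h, 37 °C, dark.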
CtBP-E1A inh: inhibitors of CtBP/E1A interaction; AlphaScreen GST-E1A/His-CtBP binding, 1536-well; stronger effect = lower value; 0.49% of 340,000 active; activity change, % (test concentration not listed); in the data active = activity change below about -65%; inconclusive = mostly about -30% to -63%
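Homogeneous bead-based format: GST-tagged E1A captured on glutathione donor beads, His-tagged CtBP on nickel acceptor beads; compounds precede bead addition by 2 h at 37 °C.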
G9a block: inhibitors of human histone lysine methyltransferase G9a | G9a H3K9 monomethylation, AlphaScreen, 2 h | Q96KQ7 | AID 504332 | Potency, µM (top dose mostly 102 µM), usual class: inhibitors | 8.8% of 350,000 active; note: nearly all actives have a fitted effect of over 75% in size
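AlphaScreen read-out: biotin-H3K9 peptide (500 nM) methylation by 20 nM enzyme with 20 uM SAM, 2 h at room temperature after 15 min compound preincubation; anti-monomethyl H3K9 antibody plus donor/acceptor beads, 10 min dark.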
JMJD2A Tudor: JMJD2A Tudor domain (human) inhibition; AlphaScreen JMJD2A-Tudor / H3K4me3 peptide binding; AID 504339; Potency, µM (doses to about 114 µM), actives largely listed as inhibitors; 4.4% of 390,000 active; note: nearly all actives have a fitted effect of over 50% in size
Large screens that a line does not name were inactive. Sampled rows, rich in hits. Any-hit rate of the full collection: about 10%. Unless noted, calls come from the whole dose curve; as a rule, active = well fitted inhibition curve with a large enough effect; inconclusive = small, poorly fitted or top-dose-only effect; inactive = no such curve, though single readings can be large or run the other way.

CCOc1ccc(OCC)c(NC(=O)CN2CCN(CC)CC2)c1	BAZ2B inh inconclusive, HP1b chromo inh inconclusive, G9a block 20µM, JMJD2A Tudor 0.89µM
COc1ccccc1COCC(O)CNCC1(N2CCCCC2)CCCCC1 (stereo not given)	BAZ2B inh inconclusive, HP1b chromo inh inconclusive, G9a block 4.5µM, JMJD2A Tudor 1.8µM
Cc1ccc(C)c2c1NC(C(=O)O)C1CC=CC21 (stereo not given)	HP1b chromo inh 22µM, JMJD2A Tudor 20µM (no result: BAZ2B inh, Six1-Eya2 inh, CtBP-E1A inh, G9a block)
c1ccc(-c2cn3c(n2)-c2ccccc2C3)cc1	BAZ2B inh inconclusive
CCOc1cc(/C=C(\C#N)C(=O)Nc2ccccn2)ccc1O	G9a block 45µM
O=S(=O)(c1ccccc1)N1CCC(c2ccncc2)CC1	none (no result: Six1-Eya2 inh, CtBP-E1A inh)
COc1ccc(NC(=O)CN(C)CC(=O)Nc2ccc3c(c2)CCC3)cc1	none
COc1cccc(/C=C2\SC(=S)N(c3cccnc3)C2=O)c1OC	G9a block inconclusive
c1ccc(SCCOCCN2CCOCC2)cc1	none (no result: G9a block)
CC(c1ccccn1)N(Cc1ccco1)C(=S)Nc1cccc(F)c1 (stereo not given)	G9a block inconclusive, JMJD2A Tudor inconclusive
CC(=O)N1CCC2(CC1)OC(=O)C(C)=C2C(=O)Nc1cccc(Cl)c1C	none (no result: Six1-Eya2 inh, CtBP-E1A inh)
CCNc1nc(NCC)n2c(SCC(=O)Nc3ccc(F)cc3)nnc2n1	BAZ2B inh inconclusive, G9a block inconclusive
C/C(=N/NS(=O)(=O)c1ccc(C)cc1)c1c(O)c2ccccc2oc1=O	G9a block 50µM
O=c1cc(-c2ccc3c(c2)OCO3)oc2ccccc12	none
Cn1c(C(=O)NCc2ccc3c(c2)OCO3)cc2sccc21	BAZ2B inh inconclusive, G9a block inconclusive, JMJD2A Tudor inconclusive
N#Cc1nc(-c2ccc(OCc3ccccc3)cc2)oc1NCc1cccnc1	G9a block inconclusive (no result: BAZ2B inh)
O=C(Nc1ccc(S(=O)(=O)N2CCOCC2)cc1)c1ccc(S(=O)(=O)N2CCOCC2)cc1	G9a block inconclusive
O=C(CSc1nc2ccc(Cl)cc2[nH]1)NC1CCCC1	BAZ2B inh inconclusive, G9a block 25µM
Nc1ccc(Nc2ccccc2)c(S(=O)(=O)O)c1	BAZ2B inh 56.2µM, G9a block 44.7µM, JMJD2A Tudor inconclusive
Oc1c(N=NC(=S)Nc2ccccc2F)c2ccccc2n1Cc1cccc(Cl)c1	BAZ2B inh 11.2µM, HP1b chromo inh inconclusive, Six1-Eya2 inh inconclusive, CtBP-E1A inh inconclusive, G9a block inconclusive, JMJD2A Tudor inconclusive
COC(=O)CSc1nnc(C)c(=O)[nH]1	none
COc1cc(NC(=O)c2ccc(Cl)cc2)c(OC)cc1NC(=O)CN1CCOCC1	none
Cc1ccc(S(=O)(=O)N2CCCCCC2)cc1C(=O)NCc1ccccn1	none
CC1CCCCN1S(=O)(=O)Cc1ccccc1Cl (stereo not given)	none
CCn1cc(C(=O)OCC(=O)Nc2c(C)cccc2C)c(=O)c2ccc(C)nc21	G9a block 44.7µM
CCCOc1ccc(N2C(=O)CC(N(CCc3ccccc3)C(=O)c3ccccc3)C2=O)cc1 (stereo not given)	none (no result: G9a block)
O=C(CSc1ccc2nnc(-c3cccnc3)n2n1)NCc1ccco1	G9a block 79.4µM
O=C1N[C@@H](Cc2ccccc2)C(=O)N2CCCC12 (stereo not given in full)	none (no result: BAZ2B inh)
CCN(CC)S(=O)(=O)c1ccc(NC2=NS(=O)(=O)c3ccccc32)cc1	BAZ2B inh inconclusive
O=C(NCCCN1CCc2ccccc2C1)Nc1ccc(Cl)cc1	G9a block 70.8µM
Cc1cccc(-n2c(Cc3ccccc3)n[nH]c2=S)c1	G9a block 22.4µM, JMJD2A Tudor 31.6µM
O=C(O)/C=C/c1ccc([N+](=O)[O-])o1	BAZ2B inh 56µM, HP1b chromo inh 50µM, G9a block 22µM, JMJD2A Tudor 35µM
CC(C)c1[nH]nc2c1C(c1ccc(OC(=O)c3ccco3)cc1)C(C#N)=C(N)O2 (stereo not given)	G9a block 50.1µM
Cn1c(=O)n(CC(=O)O)c(=O)c2c1nc1n2CCCN1c1ccc(Cl)cc1	none (no result: Six1-Eya2 inh, CtBP-E1A inh)
Cc1cc(C)c2sc(N3CCN(C(=O)c4ccc(N(C)C)cc4)CC3)nc2c1	BAZ2B inh 20µM, HP1b chromo inh inconclusive, G9a block 22.4µM, JMJD2A Tudor 39.8µM (no result: Six1-Eya2 inh, CtBP-E1A inh)
C=CCn1c(CNS(=O)(=O)c2ccc(Cl)cc2)n[nH]c1=S	G9a block 31.6µM, JMJD2A Tudor 28.2µM
COc1ccccc1OCc1n[nH]c(=S)n1Cc1ccccc1	G9a block 12.6µM, JMJD2A Tudor 31.6µM
COc1ccccc1CN1C[C@@H]2C[C@@H](c3cccc(C)n3)N3CCC[C@@]23C1=O	none (no result: G9a block)
COc1ccc(NCc2nnc3n2CCCCC3)c(OC)c1	none (no result: Six1-Eya2 inh, CtBP-E1A inh)
CCC(C(=O)NCc1ccco1)n1nc(-c2ccc(OC)cc2)ccc1=O (stereo not given)	BAZ2B inh 50.1µM, G9a block inconclusive, JMJD2A Tudor inconclusive
Nc1nc(-c2ccco2)nn1C(=O)c1ccc(Cl)cc1	none
Cc1ccc(NC(N)=S)cc1C	none
C/C(=N\NS(=O)(=O)c1ccc(C)cc1)c1cc2ccccc2oc1=O	none
O=C(Nc1nnc(SCC(=O)N2CCCCC2)s1)c1cccs1	G9a block 8.9µM, JMJD2A Tudor inconclusive
CCOc1ccc(/C=N/NC(=O)CN2CCSCC2)cc1	BAZ2B inh 50.1µM, HP1b chromo inh inconclusive, G9a block 10µM, JMJD2A Tudor 2µM
C/C(Cl)=C\Cn1c(O)c(N=NC(N)=S)c2cc(Br)ccc21	BAZ2B inh 10µM, HP1b chromo inh inconclusive, Six1-Eya2 inh inconclusive, JMJD2A Tudor 45µM (no result: G9a block)
CC(=O)Nc1ccc(NC(=O)c2cc(CN3CCCC3)on2)cc1	none (no result: Six1-Eya2 inh, CtBP-E1A inh)
COc1ccc(/C=C2\CCCc3c2nc2ccccc2c3C(=O)O)cc1OC	G9a block 28µM (no result: HP1b chromo inh, Six1-Eya2 inh, CtBP-E1A inh, JMJD2A Tudor)
CSCC[C@H](NC(=O)Nc1ccc(Oc2ccccc2)cc1)C(=O)O	none (no result: G9a block)
COc1ccc(/C=C2\SC(=S)N(C(Cc3ccccc3)C(=O)O)C2=O)cc1 (stereo not given)	BAZ2B inh 39.8µM, HP1b chromo inh inconclusive, G9a block 25.1µM, JMJD2A Tudor inconclusive
O=C(c1ccc(Cn2cc(Cl)c([N+](=O)[O-])n2)cc1)N1CCN(Cc2ccccc2)CC1	G9a block 50µM (no result: CtBP-E1A inh)
CC1CC(C)CN(Cc2nc(N)nc(Nc3ccc4ccccc4c3)n2)C1 (stereo not given)	BAZ2B inh 50µM
